Where “and” joins values, the source holds several entries; their conditions need not be identical. Equal entries are not always repeated. Inconclusive results are not listed. Calls of active or inactive are those of the source. Unless noted, calls come from the whole dose curve; as a rule, active = well fitted curve in the direction sought with a large enough effect in the repeat runs; inconclusive = weak or mixed curves; inactive = no such curve, though single readings can be large; an effect the other way counts as inactive or inconclusive.

The nature of experiment [1]: qHTS assay to identify aromatase inhibitors - cell viability counter screen (AID 743084).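 Note: cells stimulated with testosterone during compound exposure; nearly all actives have a fitted effect of over 55% in size.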 In general terms: In qHTS, concentration-response curves come from the screen itself.
Experiment [2] addresses Aryl hydrocarbon receptor (Homo sapiens) (UniProt P35869). Kind of experiment: qHTS assay to identify small molecule that activate the aryl hydrocarbon receptor (AhR) signaling pathway (AID 743085).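 For activation: HG2L7.5c1 human HepG2 liver cells with stably integrated DRE-driven firefly reporter; series mostly up to about 70 µM.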 Note: nearly all actives have a fitted effect of over 15% in size. Note: potency is the fitted concentration of half-maximal effect. Put shortly:
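HepG2 cells (HG2L7.5c1) stably carrying a firefly luciferase reporter driven by 20 dioxin responsive elements were exposed to compound for 24 h at 37C after a 5 h settling period; luminescence rise (ONE-Glo) indicated activation.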

Experiment [3] in a line: qHTS assay to identify small molecule that activate the aryl hydrocarbon receptor (AhR) signaling pathway - cell viability counter screen (AID 743086).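 Note: HepG2 liver cells carrying the AhR DRE luciferase reporter; series mostly up to about 70 µM; nearly all actives have a fitted effect of over 45% in size.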 Put shortly: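 HepG2-AhR-luc (HG2L7.5c1) cells, 4000/well, were preincubated 5 h at 37C, exposed to compound in qHTS format for 24 hr at 37C, then given CellTiter-Fluor for 30 min; viability was read as fluorescence in the reporter wells.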

In experiment [4] the target is Peroxisome proliferator-activated receptor gamma (Homo sapiens) (UniProt P37231). In words: qHTS assay to identify small molecule agonists of the peroxisome proliferator-activated receptor gamma (PPARg) signaling pathway (AID 743094; active = well fitted activation curve with a large enough effect in the signal ratio in the repeat runs, not every such curve was filed as active; the % refers to the signal ratio). An outline of the steps:
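Cells from the PPARg UAS-bla HEK293H line are plated and incubated 5 h at 37C. Compounds in DMSO are pinned in and left 17 h at 37C. LiveBLAzer B/G substrate is then added for 1 h at room temperature before fluorescence is measured.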

A short description of experiment [5]: qHTS assay to identify small molecule antagonists of the peroxisome proliferator-activated receptor gamma (PPARg) signaling pathway - cell viability counter screen (AID 743194). Note: nearly all actives have a fitted effect of over 55% in size. Put shortly:
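PPARg-UAS-bla HEK293H cells were plated, rested 5 h at 37 C, then treated with compounds plus rosiglitazone (50 nM final) for 17 h at 37 C; viability was then read by CellTiter-Glo luminescence after 30 min at room temperature.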

A short description of experiment [6]: qHTS assay for small molecule agonists of the antioxidant response element (ARE) signaling pathway (AID 743202; active = well fitted activation curve with a large enough effect in the signal ratio in the repeat runs, not every such curve was filed as active; the % refers to the signal ratio; note: potency is the fitted concentration of half-maximal effect). Put shortly:
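Steps: seed ARE-bla HepG2 cells (2,000/well); incubate 5 h at 37 C; add compounds by pin tool; incubate 16 h at 37 C; add FRET substrate; read fluorescence after 2 h at RT.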

Experiment [7] is described as follows: qHTS assay for small molecule agonists of the antioxidant response element (ARE) signaling pathway - cell viability counter screen (AID 743203; calls by dose curve; note: nearly all actives have a fitted effect of over 55% in size). Put shortly:
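Cytotoxicity was tested in parallel with the ARE reporter screen. ARE-bla HepG2 cells were exposed to compounds for 16 hrs, and viability was taken from CellTiter-Glo luminescence.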

Experiment [8] in a line: qHTS assay for small molecule activators of the heat shock response signaling pathway - cell viability counter screen (AID 743209). Note: nearly all actives have a fitted effect of over 50% in size. An outline of the steps:
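Cytotoxicity counter screen run in parallel with the HSE beta-lactamase reporter, using the same wells. HeLa HSE-bla cells received compound for 5 h at 37 C; ATP-based CellTiter-Glo luminescence was measured after 30 min at room temperature.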

Experiment [9] can be described thus: qHTS assay for small molecule activators of the heat shock response signaling pathway (AID 743210; active = well fitted activation curve with a large enough effect in the signal ratio in the repeat runs, with a control signal flat, not every such curve was filed as active; the % refers to the signal ratio;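 note: HeLa cells with beta-lactamase reporter driven by heat shock elements; series mostly up to about 63 µM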). Put shortly:
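Activation of heat shock element-controlled beta-lactamase expression is measured in HeLa cells by LiveBLAzer FRET fluorescence, with compound exposure lasting 5 h at 37 C and substrate loading 2.5 h at room temperature.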

Experiment [10] can be described thus: qHTS assay to identify small molecule agonists of the peroxisome proliferator-activated receptor delta (PPARd) signaling pathway - cell viability counter screen (AID 743211). Note: nearly all actives have a fitted effect of over 55% in size. Put shortly: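 PPARd-bla HEK293H cells (UAS-beta-lactamase reporter) were treated with compounds for 17 h at 37 C. Viability was then read in the same wells by CellTiter-Glo luminescence after 30 min at room temperature.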

A short description of experiment [11]: qHTS assay to identify small molecule antagonists of the peroxisome proliferator-activated receptor delta (PPARd) signaling pathway - cell viability counter screen (AID 743213). Note: nearly all actives have a fitted effect of over 50% in size. An outline of the steps:
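PPARd-bla HEK293H cells (3000/well) got compound plus 300 nM L165041 agonist for 17 h at 37 C. Viability in the same wells came from CellTiter-Glo luminescence after 30 min at room temperature.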

The nature of experiment [12]: qHTS assay to identify small molecule agonists of the farnesoid-X-receptor (FXR) signaling pathway - cell viability counter screen (AID 743218). Note: nearly all actives have a fitted effect of over 45% in size. Put shortly:
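Cells were seeded, left 5 h at 37 C and 5% CO2, then dosed with compound in DMSO for 16 h. After the beta-lactamase FRET read, CellTiter-Glo was added and luminescence measured 30 min later.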

Experiment [13] in a line: qHTS assay to identify small molecule antagonists of the farnesoid-X-receptor (FXR) signaling pathway - cell viability counter screen (AID 743221; active = well fitted cell-killing curve with a large enough effect in the repeat runs, not every such curve was filed as active; note: nearly all actives have a fitted effect of over 50% in size). An outline of the steps: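 FXR-UAS-bla HEK 293T cells were treated with test compounds plus chenodeoxycholic acid (50 uM final) for 16 h at 37 C. Cell viability in the same wells was then read as CellTiter-Glo luminescence after 30 min at room temperature.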

For experiment [14], the target named is Vitamin D3 receptor (Homo sapiens) (UniProt P11473). Kind of experiment: qHTS assay to identify small molecule antagonists of the vitamin D receptor (VDR) signaling pathway (AID 743223; active = well fitted inhibition curve with a large enough effect in the signal ratio in the repeat runs, not every such curve was filed as active; the % refers to the signal ratio). Put shortly:
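VDR-bla cells were plated, incubated 4 h at 37C, then given compound and 1alpha,25-dihydroxyvitamin D3 (3 nM final). After 16 h at 37C, LiveBLAzer B/G FRET substrate was added for 2 h at room temperature and fluorescence read.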

Experiment [15] concerns the target Peroxisome proliferator-activated receptor delta (Homo sapiens) (UniProt Q03181). Kind of experiment: qHTS assay to identify small molecule agonists of the peroxisome proliferator-activated receptor delta (PPARd) signaling pathway (AID 743212; calls by dose curve). Put shortly: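 Cells expressing a UAS-driven beta-lactamase reporter (PPARd-bla HEK293H) were given test compounds after a 5 h settle and kept at 37 C. Reporter activity was then measured as FRET fluorescence using LiveBLAzer B/G substrate.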

Experiment [16] shares this target. In words: qHTS assay to identify small molecule antagonists of the peroxisome proliferator-activated receptor delta (PPARd) signaling pathway (AID 743215; active = well fitted inhibition curve with a large enough effect in the signal ratio in the repeat runs, not every such curve was filed as active; the % refers to the signal ratio;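 note: cells stimulated with agonist L165041 at 300 nM final during compound exposure; series mostly up to about 62 µM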). Put shortly: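 Cells: HEK293H with a UAS-driven beta-lactamase reporter responsive to PPARd. Compounds were co-added with L165041 (300 nM, final) and incubated 17 h at 37 C before a 2 h room-temperature FRET substrate step and fluorescence reading.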

Experiment [17] addresses Bile acid receptor (Homo sapiens) (UniProt Q96RI1). In words: qHTS assay to identify small molecule antagonists of the farnesoid-X-receptor (FXR) signaling pathway (AID 743217; active = well fitted inhibition curve with a large enough effect in the signal ratio in the repeat runs, not every such curve was filed as active; the % refers to the signal ratio). An outline of the steps:
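Cells carrying a UAS-driven beta-lactamase reporter (GeneBLAzer FXR-UAS-bla HEK 293T) were plated and rested 5 h at 37 °C. Compounds in DMSO were added alongside chenodeoxycholic acid agonist at 50 uM final and left 16 h at 37 °C before FRET substrate readout.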

For experiment [18] the target is unchanged. Kind of experiment: qHTS assay to identify small molecule agonists of the farnesoid-X-receptor (FXR) signaling pathway (AID 743220; active = well fitted activation curve with a large enough effect in the signal ratio in the repeat runs, not every such curve was filed as active; the % refers to the signal ratio). Put shortly: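 FXR-UAS-bla HEK 293T cells carrying a UAS-driven beta-lactamase reporter were plated for 5 h at 37C/5% CO2, then exposed to DMSO-dissolved Tox21 10K compounds for 16 h at 37C. A LiveBLAzer B/G FRET substrate was loaded for 2 h at room temperature before fluorescence reading.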

Experiment [19] addresses Vitamin D3 receptor (Homo sapiens) (UniProt P11473). In words: qHTS assay to identify small molecule agonists of the vitamin D receptor (VDR) signaling pathway (AID 743222; calls by dose curve). An outline of the steps: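 Cells carrying a VDR-driven beta-lactamase reporter are seeded at 2,000 per well and rested 4 h. Compounds in DMSO are added for 16 h at 37C, and FRET substrate fluorescence is measured after 2 h at room temperature.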

For experiment [20], the target named is Peroxisome proliferator-activated receptor gamma (Homo sapiens) (UniProt P37231). Kind of experiment: qHTS assay to identify small molecule antagonists of the peroxisome proliferator-activated receptor gamma (PPARg) signaling pathway (AID 743191; calls by dose curve; note: series mostly up to about 63 µM; nearly all actives have a fitted effect of over 30% in size). An outline of the steps:
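GeneBLAzer PPARg UAS-bla HEK293H cells carrying a UAS-driven beta-lactamase reporter were plated at 3000 cells/well, preincubated 5 h at 37C, then given compound for 17 h at 37C; LiveBLAzer B/G FRET substrate was read after 1 h at room temperature.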

Peroxisome proliferator-activated receptor delta (Homo sapiens), sequence (Q03181 whole entry, looked up): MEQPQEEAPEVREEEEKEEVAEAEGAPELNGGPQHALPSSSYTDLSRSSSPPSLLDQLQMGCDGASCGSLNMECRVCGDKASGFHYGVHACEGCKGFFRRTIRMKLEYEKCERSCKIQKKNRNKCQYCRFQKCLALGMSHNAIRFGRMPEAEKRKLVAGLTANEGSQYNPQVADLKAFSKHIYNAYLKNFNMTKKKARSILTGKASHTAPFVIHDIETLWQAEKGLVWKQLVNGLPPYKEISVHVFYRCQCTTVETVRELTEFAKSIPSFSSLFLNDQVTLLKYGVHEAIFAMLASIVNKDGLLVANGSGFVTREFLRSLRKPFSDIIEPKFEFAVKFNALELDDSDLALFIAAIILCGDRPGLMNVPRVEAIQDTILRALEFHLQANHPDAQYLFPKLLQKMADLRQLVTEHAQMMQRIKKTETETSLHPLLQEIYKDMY
Aryl hydrocarbon receptor (Homo sapiens), sequence (P35869 whole entry, looked up): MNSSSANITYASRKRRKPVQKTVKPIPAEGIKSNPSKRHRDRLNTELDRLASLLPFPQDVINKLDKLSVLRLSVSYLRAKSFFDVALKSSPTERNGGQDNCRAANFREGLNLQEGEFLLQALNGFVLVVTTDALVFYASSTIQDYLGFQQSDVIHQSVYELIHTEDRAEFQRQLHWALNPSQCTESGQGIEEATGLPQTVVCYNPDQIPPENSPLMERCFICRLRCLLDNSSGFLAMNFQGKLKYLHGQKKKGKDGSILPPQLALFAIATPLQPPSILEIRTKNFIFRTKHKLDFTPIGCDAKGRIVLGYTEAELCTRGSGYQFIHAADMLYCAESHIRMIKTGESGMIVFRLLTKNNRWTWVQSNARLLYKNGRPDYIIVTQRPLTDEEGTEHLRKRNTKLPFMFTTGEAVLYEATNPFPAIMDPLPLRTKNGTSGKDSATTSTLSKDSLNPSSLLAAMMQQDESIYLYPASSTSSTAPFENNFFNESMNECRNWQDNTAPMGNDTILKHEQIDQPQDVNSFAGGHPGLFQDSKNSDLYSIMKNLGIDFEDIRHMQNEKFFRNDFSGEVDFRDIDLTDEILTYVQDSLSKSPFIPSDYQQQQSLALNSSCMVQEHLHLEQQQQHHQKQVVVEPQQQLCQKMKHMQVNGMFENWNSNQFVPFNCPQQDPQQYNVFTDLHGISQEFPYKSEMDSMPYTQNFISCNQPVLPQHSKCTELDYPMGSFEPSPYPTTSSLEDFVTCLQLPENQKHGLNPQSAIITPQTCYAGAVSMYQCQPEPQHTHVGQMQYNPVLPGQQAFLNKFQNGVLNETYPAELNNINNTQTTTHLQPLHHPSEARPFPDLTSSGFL
Peroxisome proliferator-activated receptor gamma (Homo sapiens), sequence (P37231 whole entry, looked up): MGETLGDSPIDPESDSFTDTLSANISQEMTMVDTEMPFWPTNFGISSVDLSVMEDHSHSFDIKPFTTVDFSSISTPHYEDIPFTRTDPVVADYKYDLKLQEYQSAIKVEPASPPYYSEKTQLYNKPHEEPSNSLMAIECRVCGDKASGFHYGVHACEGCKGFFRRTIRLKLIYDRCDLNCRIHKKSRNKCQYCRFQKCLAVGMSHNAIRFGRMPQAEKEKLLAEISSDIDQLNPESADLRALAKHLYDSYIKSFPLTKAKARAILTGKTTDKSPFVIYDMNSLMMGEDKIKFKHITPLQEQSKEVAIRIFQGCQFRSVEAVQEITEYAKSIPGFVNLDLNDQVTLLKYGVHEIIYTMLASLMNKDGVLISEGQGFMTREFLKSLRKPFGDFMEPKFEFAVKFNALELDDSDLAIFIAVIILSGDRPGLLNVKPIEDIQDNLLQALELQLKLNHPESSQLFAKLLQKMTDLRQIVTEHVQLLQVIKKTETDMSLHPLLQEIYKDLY
Bile acid receptor (Homo sapiens), sequence (Q96RI1 whole entry, looked up): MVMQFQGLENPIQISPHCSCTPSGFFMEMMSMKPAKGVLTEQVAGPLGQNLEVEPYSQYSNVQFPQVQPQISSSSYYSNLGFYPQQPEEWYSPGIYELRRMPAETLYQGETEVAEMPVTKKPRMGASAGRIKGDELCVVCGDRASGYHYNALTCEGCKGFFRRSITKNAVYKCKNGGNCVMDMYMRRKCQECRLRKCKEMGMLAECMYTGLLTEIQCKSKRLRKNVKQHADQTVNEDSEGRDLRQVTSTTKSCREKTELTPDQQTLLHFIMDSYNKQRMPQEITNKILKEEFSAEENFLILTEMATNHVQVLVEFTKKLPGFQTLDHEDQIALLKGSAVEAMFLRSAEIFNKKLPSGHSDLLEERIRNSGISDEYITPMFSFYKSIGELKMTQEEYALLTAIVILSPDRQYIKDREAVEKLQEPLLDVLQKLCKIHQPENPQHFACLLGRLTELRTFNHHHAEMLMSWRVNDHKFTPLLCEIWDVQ
Vitamin D3 receptor (Homo sapiens), sequence (P11473 whole entry, looked up): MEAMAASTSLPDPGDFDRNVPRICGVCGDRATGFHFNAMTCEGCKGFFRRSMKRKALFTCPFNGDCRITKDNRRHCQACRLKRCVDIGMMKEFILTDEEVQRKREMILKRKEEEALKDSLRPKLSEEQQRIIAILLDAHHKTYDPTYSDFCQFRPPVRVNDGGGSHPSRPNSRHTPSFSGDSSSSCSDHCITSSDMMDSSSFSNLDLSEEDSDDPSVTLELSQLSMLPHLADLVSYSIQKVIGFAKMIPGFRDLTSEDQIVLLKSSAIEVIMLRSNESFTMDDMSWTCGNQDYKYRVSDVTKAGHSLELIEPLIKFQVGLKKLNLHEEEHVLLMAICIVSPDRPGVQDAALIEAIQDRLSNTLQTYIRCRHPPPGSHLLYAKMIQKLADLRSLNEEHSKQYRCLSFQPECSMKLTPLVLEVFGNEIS

In the case of `CC(=O)O[C@]1(C(C)=O)CC[C@H]2[C@@H]3C=C(C)C4=CC(=O)CC[C@]4(C)[C@H]3CC[C@@]21C`, the Potency result in [1], in experiment [2], in experiment [3], in experiment [5], in experiment [7] and in [8] was “inactive” each time. The Potency result in [10], in experiment [11], in experiment [12] and in experiment [13] was “inactive” throughout. Moreover, the call in experiment [4], in experiment [9] and in experiment [14] was inactive. In addition, the Potency in [6] is 19.3 µM (active) and 11.9 µM (active).

As for `CC(=O)[C@H]1CC[C@H]2[C@@H]3CC=C4C[C@@H](O)CC[C@]4(C)[C@H]3CC[C@]12C`, the Potency entry in experiment [1], in experiment [2], in experiment [3], in [5], in [7] and in [10] was “inactive” each time. For the same molecule, the Potency entry in experiment [11], in experiment [17], in experiment [12] and in experiment [13] was “inactive” throughout. The call in [4], in experiment [9], in experiment [15], in experiment [16], in experiment [18] and in experiment [19] was inactive. In experiment [14], the molecule was classed as inactive. In addition, the Potency in [6] was 12.2 µM (active).

For the molecule `[O-]/[N+](=N\O)c1ccccc1`, the Potency result in experiment [1], in experiment [3], in experiment [20], in [7], in [8] and in experiment [10] was “inactive” each time. Moreover, the Potency entry in [11], in [12] and in experiment [13] was “inactive” in each case. Besides, the Potency in experiment [2] is 30.6 µM (active). The outcome in experiment [4], in experiment [9], in [15], in experiment [16], in experiment [19] and in experiment [14] was inactive.

For `Oc1c(Cl)ccc(Cl)c1Cl`, the Potency entry in experiment [1], in experiment [2], in experiment [3], in experiment [20], in experiment [7] and in experiment [10] was “inactive” in each case. Moreover, the Potency entry in [11], in experiment [17], in experiment [12] and in experiment [13] was “inactive” throughout. The molecule was classed as inactive in [4], in experiment [9], in experiment [15], in [16], in experiment [18] and in [19]. For the same molecule, the call in [14] was inactive.

As to `Cc1ccc(S(=O)(=O)NCl)cc1`, the Potency entry in experiment [1], in experiment [2], in experiment [3], in experiment [20], in [6] and in experiment [7] was “inactive” throughout. Further, the Potency entry in experiment [10], in experiment [11], in experiment [12] and in [13] was “inactive” throughout. For the same molecule, the molecule was called inactive in experiment [4], in experiment [15] and in [16].

Turning to `CC1(C)NC(=O)N(c2ccc([N+](=O)[O-])c(C(F)(F)F)c2)C1=O`, the Potency entry in [1], in [2], in experiment [3], in [20], in experiment [7] and in experiment [8] was “inactive” in each case. Moreover, the Potency entry in [10], in experiment [11], in experiment [17], in experiment [12] and in [13] was “inactive” each time. Besides, the molecule was called inactive in [4], in experiment [9], in [18], in [19] and in [14]. The Potency in [6] was 6.86 µM (active) and 26.6 µM (active).

`CCC/C=C/C=O`: the Potency result in experiment [1], in experiment [2], in experiment [3], in [6], in [7] and in experiment [10] was “inactive” throughout. Also, the Potency entry in [11], in experiment [12] and in experiment [13] was “inactive” throughout. Moreover, the molecule was called inactive in experiment [4], in experiment [9] and in experiment [15].

Consider `CC(=O)Oc1c(C)c(C)c2c(c1C)CC[C@@](C)(CCC[C@H](C)CCC[C@H](C)CCCC(C)C)O2`, for which the Potency entry in experiment [1], in [2], in [3], in experiment [20], in experiment [6] and in experiment [7] was “inactive” each time. The Potency result in experiment [8], in experiment [10], in experiment [11], in experiment [12] and in experiment [13] was “inactive” each time. Moreover, the outcome in experiment [4], in experiment [9], in experiment [15], in experiment [19] and in [14] was inactive.

For the molecule `C[N+](C)(C)CCO`, the Potency entry in experiment [1], in experiment [2], in experiment [3], in experiment [5], in experiment [6] and in [7] was “inactive” each time. For the same molecule, the Potency entry in [10], in [11], in [12] and in experiment [13] was “inactive” each time. Also, the molecule was called inactive in [4], in experiment [15], in [16], in [19] and in experiment [14].

Values taken from PubChem BioAssay (Tox21).
